Measured values taken from paper PMC11006913.

Assays:
Test in all cases: PBM; 200 nM protein, PBS
Details in all cases: dsDNA, one strand shown
HESX1 [1] = molecular target: HESX1 (Homo sapiens, UniProt Q9UBX0 95-180, R165K)
HOXB4 [2] = molecular target: HOXB4 (Homo sapiens, UniProt P17483 148-234)
SHOX [3] = molecular target: SHOX (Homo sapiens, UniProt O15266 103-189)
HESX1 [4] = molecular target: HESX1 (Homo sapiens, UniProt Q9UBX0 95-180)
HOXB4 [5] = molecular target: HOXB4 (Homo sapiens, UniProt P17483 148-234, V174I)
ALX1 [6] = molecular target: ALX1 (Homo sapiens, UniProt Q15699 118-204, L144V)
ALX3 [7] = molecular target: ALX3 (Homo sapiens, UniProt O95076 139-225, N203Q)
SHOX [8] = molecular target: SHOX (Homo sapiens, UniProt O15266 103-189, R173C)
ALX1 [9] = molecular target: ALX1 (Homo sapiens, UniProt Q15699 118-204, L144R)
ALX3 [10] = molecular target: ALX3 (Homo sapiens, UniProt O95076 139-225)
PROP1 [11] = molecular target: PROP1 (Homo sapiens, UniProt O75360 56-141)
HESX1 [12] = molecular target: HESX1 (Homo sapiens, UniProt Q9UBX0 95-180, R109Q)
PROP1 [13] = molecular target: PROP1 (Homo sapiens, UniProt O75360 56-141, R99H)
ALX3 [14] = molecular target: ALX3 (Homo sapiens, UniProt O95076 139-225, L168Q)
HESX1 [15] = molecular target: HESX1 (Homo sapiens, UniProt Q9UBX0 95-180, P111T)
ALX3 [16] = molecular target: ALX3 (Homo sapiens, UniProt O95076 139-225, L168V)
PROP1 [17] = molecular target: PROP1 (Homo sapiens, UniProt O75360 56-141, F88S)
HESX1 [18] = molecular target: HESX1 (Homo sapiens, UniProt Q9UBX0 95-180, F115L)
ALX1 [19] = molecular target: ALX1 (Homo sapiens, UniProt Q15699 118-204)
ALX3 [20] = molecular target: ALX3 (Homo sapiens, UniProt O95076 139-225, N203S)
ALX3 (Homo sapiens, UniProt O95076 139-225, N203S), sequence (O95076 139-225 N203S): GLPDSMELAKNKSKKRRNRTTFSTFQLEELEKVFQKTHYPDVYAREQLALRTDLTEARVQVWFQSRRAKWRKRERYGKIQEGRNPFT

PROP1 (Homo sapiens, UniProt O75360 56-141, F88S), sequence (O75360 56-141 F88S): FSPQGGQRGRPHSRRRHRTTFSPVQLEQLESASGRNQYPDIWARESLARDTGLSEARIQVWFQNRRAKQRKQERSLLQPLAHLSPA
PROP1 (Homo sapiens, UniProt O75360 56-141, R99H), sequence (O75360 56-141 R99H): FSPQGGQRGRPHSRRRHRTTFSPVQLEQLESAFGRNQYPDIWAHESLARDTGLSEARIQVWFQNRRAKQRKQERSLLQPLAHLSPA
HOXB4 (Homo sapiens, UniProt P17483 148-234, V174I), sequence (P17483 148-234 V174I): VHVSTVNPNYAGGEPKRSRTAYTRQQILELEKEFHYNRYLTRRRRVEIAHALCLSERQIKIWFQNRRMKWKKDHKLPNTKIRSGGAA
HESX1 (Homo sapiens, UniProt Q9UBX0 95-180), sequence (Q9UBX0 95-180): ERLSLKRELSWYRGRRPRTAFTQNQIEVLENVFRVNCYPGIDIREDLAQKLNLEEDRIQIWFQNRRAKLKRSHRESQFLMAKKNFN
HESX1 (Homo sapiens, UniProt Q9UBX0 95-180, P111T), sequence (Q9UBX0 95-180 P111T): as the sequence (Q9UBX0 95-180) above, with P17T counted along it
ALX3 (Homo sapiens, UniProt O95076 139-225, N203Q), sequence (O95076 139-225 N203Q): as the sequence (O95076 139-225 N203S) above, with S65Q counted along it
HESX1 (Homo sapiens, UniProt Q9UBX0 95-180, F115L), sequence (Q9UBX0 95-180 F115L): as the sequence (Q9UBX0 95-180) above, with F21L counted along it
ALX3 (Homo sapiens, UniProt O95076 139-225, L168Q), sequence (O95076 139-225 L168Q): as the sequence (O95076 139-225 N203S) above, with L30Q, S65N counted along it
HESX1 (Homo sapiens, UniProt Q9UBX0 95-180, R165K), sequence (Q9UBX0 95-180 R165K): as the sequence (Q9UBX0 95-180) above, with R71K counted along it
SHOX (Homo sapiens, UniProt O15266 103-189, R173C), sequence (O15266 103-189 R173C): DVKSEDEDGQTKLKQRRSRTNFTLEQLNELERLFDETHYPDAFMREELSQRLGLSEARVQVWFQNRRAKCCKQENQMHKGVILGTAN
ALX1 (Homo sapiens, UniProt Q15699 118-204, L144R), sequence (Q15699 118-204 L144R): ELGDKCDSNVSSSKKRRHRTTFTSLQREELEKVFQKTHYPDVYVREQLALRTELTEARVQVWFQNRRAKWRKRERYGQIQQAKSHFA
PROP1 (Homo sapiens, UniProt O75360 56-141), sequence (O75360 56-141): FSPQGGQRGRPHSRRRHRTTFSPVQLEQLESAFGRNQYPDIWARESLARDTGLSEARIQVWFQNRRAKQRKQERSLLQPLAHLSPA
ALX3 (Homo sapiens, UniProt O95076 139-225, L168V), sequence (O95076 139-225 L168V): as the sequence (O95076 139-225 N203S) above, with L30V, S65N counted along it
ALX3 (Homo sapiens, UniProt O95076 139-225), sequence (O95076 139-225): as the sequence (O95076 139-225 N203S) above, with S65N counted along it
HOXB4 (Homo sapiens, UniProt P17483 148-234), sequence (P17483 148-234): as the sequence (P17483 148-234 V174I) above, with I27V counted along it
ALX1 (Homo sapiens, UniProt Q15699 118-204, L144V), sequence (Q15699 118-204 L144V): as the sequence (Q15699 118-204 L144R) above, with R27V counted along it
SHOX (Homo sapiens, UniProt O15266 103-189), sequence (O15266 103-189): as the sequence (O15266 103-189 R173C) above, with C71R counted along it
HESX1 (Homo sapiens, UniProt Q9UBX0 95-180, R109Q), sequence (Q9UBX0 95-180 R109Q): as the sequence (Q9UBX0 95-180) above, with R15Q counted along it
ALX1 (Homo sapiens, UniProt Q15699 118-204), sequence (Q15699 118-204): as the sequence (Q15699 118-204 L144R) above, with R27L counted along it

Sequence: ACTAATTA
- binding signal (HESX1 [1]): 13.9 upbm affinity estimate (log intensity, higher = more binding, comparable within an allelic series)
- binding signal (HOXB4 [2]): 13.5 upbm affinity estimate (log intensity, higher = more binding, comparable within an allelic series)
- binding signal (SHOX [3]): 13.2 upbm affinity estimate (log intensity, higher = more binding, comparable within an allelic series)
- binding signal (HESX1 [4]): 13.5 upbm affinity estimate (log intensity, higher = more binding, comparable within an allelic series)
- binding signal (HOXB4 [5]): 14.2 upbm affinity estimate (log intensity, higher = more binding, comparable within an allelic series)
- binding signal (ALX1 [6]): 12.4 upbm affinity estimate (log intensity, higher = more binding, comparable within an allelic series)
- binding signal (ALX3 [7]): 8.59 upbm affinity estimate (log intensity, higher = more binding, comparable within an allelic series)
- binding signal (SHOX [8]): 10.6 upbm affinity estimate (log intensity, higher = more binding, comparable within an allelic series)
- binding signal (ALX1 [9]): 12 upbm affinity estimate (log intensity, higher = more binding, comparable within an allelic series)
- binding signal (ALX3 [10]): 12.9 upbm affinity estimate (log intensity, higher = more binding, comparable within an allelic series)
- binding signal (PROP1 [11]): 12.2 upbm affinity estimate (log intensity, higher = more binding, comparable within an allelic series)
- binding signal (HESX1 [12]): 10.5 upbm affinity estimate (log intensity, higher = more binding, comparable within an allelic series)
- binding signal (PROP1 [13]): 12.4 upbm affinity estimate (log intensity, higher = more binding, comparable within an allelic series)
- binding signal (ALX3 [14]): 11.5 upbm affinity estimate (log intensity, higher = more binding, comparable within an allelic series)
- binding signal (HESX1 [15]): 12.4 upbm affinity estimate (log intensity, higher = more binding, comparable within an allelic series)
- binding signal (ALX3 [16]): 11.2 upbm affinity estimate (log intensity, higher = more binding, comparable within an allelic series)
- binding signal (PROP1 [17]): 8.34 upbm affinity estimate (log intensity, higher = more binding, comparable within an allelic series)
- binding signal (HESX1 [18]): 8.35 upbm affinity estimate (log intensity, higher = more binding, comparable within an allelic series)
- binding signal (ALX1 [19]): 13 upbm affinity estimate (log intensity, higher = more binding, comparable within an allelic series)
- binding signal (ALX3 [20]): 8.73 upbm affinity estimate (log intensity, higher = more binding, comparable within an allelic series)

Sequence: CAATTAAC
- binding signal (HESX1 [1]): 13.1 upbm affinity estimate (log intensity, higher = more binding, comparable within an allelic series)
- binding signal (HOXB4 [2]): 13.2 upbm affinity estimate (log intensity, higher = more binding, comparable within an allelic series)
- binding signal (SHOX [3]): 12.1 upbm affinity estimate (log intensity, higher = more binding, comparable within an allelic series)
- binding signal (HESX1 [4]): 13.1 upbm affinity estimate (log intensity, higher = more binding, comparable within an allelic series)
- binding signal (HOXB4 [5]): 13.9 upbm affinity estimate (log intensity, higher = more binding, comparable within an allelic series)
- binding signal (ALX1 [6]): 11.8 upbm affinity estimate (log intensity, higher = more binding, comparable within an allelic series)
- binding signal (ALX3 [7]): 8.37 upbm affinity estimate (log intensity, higher = more binding, comparable within an allelic series)
- binding signal (SHOX [8]): 9.74 upbm affinity estimate (log intensity, higher = more binding, comparable within an allelic series)
- binding signal (ALX1 [9]): 11.5 upbm affinity estimate (log intensity, higher = more binding, comparable within an allelic series)
- binding signal (ALX3 [10]): 12.7 upbm affinity estimate (log intensity, higher = more binding, comparable within an allelic series)
- binding signal (PROP1 [11]): 11.6 upbm affinity estimate (log intensity, higher = more binding, comparable within an allelic series)
- binding signal (HESX1 [12]): 9.81 upbm affinity estimate (log intensity, higher = more binding, comparable within an allelic series)
- binding signal (PROP1 [13]): 11.8 upbm affinity estimate (log intensity, higher = more binding, comparable within an allelic series)
- binding signal (ALX3 [14]): 10.8 upbm affinity estimate (log intensity, higher = more binding, comparable within an allelic series)
- binding signal (HESX1 [15]): 11.7 upbm affinity estimate (log intensity, higher = more binding, comparable within an allelic series)
- binding signal (ALX3 [16]): 10.3 upbm affinity estimate (log intensity, higher = more binding, comparable within an allelic series)
- binding signal (PROP1 [17]): 7.68 upbm affinity estimate (log intensity, higher = more binding, comparable within an allelic series)
- binding signal (HESX1 [18]): 7.95 upbm affinity estimate (log intensity, higher = more binding, comparable within an allelic series)
- binding signal (ALX1 [19]): 12.5 upbm affinity estimate (log intensity, higher = more binding, comparable within an allelic series)
- binding signal (ALX3 [20]): 8.57 upbm affinity estimate (log intensity, higher = more binding, comparable within an allelic series)

Sequence: ATCAATTA
- binding signal (HESX1 [1]): 13.5 upbm affinity estimate (log intensity, higher = more binding, comparable within an allelic series)
- binding signal (HOXB4 [2]): 13.4 upbm affinity estimate (log intensity, higher = more binding, comparable within an allelic series)
- binding signal (SHOX [3]): 12.6 upbm affinity estimate (log intensity, higher = more binding, comparable within an allelic series)
- binding signal (HESX1 [4]): 13.4 upbm affinity estimate (log intensity, higher = more binding, comparable within an allelic series)
- binding signal (HOXB4 [5]): 14.1 upbm affinity estimate (log intensity, higher = more binding, comparable within an allelic series)
- binding signal (ALX1 [6]): 12 upbm affinity estimate (log intensity, higher = more binding, comparable within an allelic series)
- binding signal (ALX3 [7]): 8.5 upbm affinity estimate (log intensity, higher = more binding, comparable within an allelic series)
- binding signal (SHOX [8]): 10.1 upbm affinity estimate (log intensity, higher = more binding, comparable within an allelic series)
- binding signal (ALX1 [9]): 11.8 upbm affinity estimate (log intensity, higher = more binding, comparable within an allelic series)
- binding signal (ALX3 [10]): 12.7 upbm affinity estimate (log intensity, higher = more binding, comparable within an allelic series)
- binding signal (PROP1 [11]): 11.8 upbm affinity estimate (log intensity, higher = more binding, comparable within an allelic series)
- binding signal (HESX1 [12]): 10.2 upbm affinity estimate (log intensity, higher = more binding, comparable within an allelic series)
- binding signal (PROP1 [13]): 12.2 upbm affinity estimate (log intensity, higher = more binding, comparable within an allelic series)
- binding signal (ALX3 [14]): 10.9 upbm affinity estimate (log intensity, higher = more binding, comparable within an allelic series)
- binding signal (HESX1 [15]): 12.1 upbm affinity estimate (log intensity, higher = more binding, comparable within an allelic series)
- binding signal (ALX3 [16]): 10.4 upbm affinity estimate (log intensity, higher = more binding, comparable within an allelic series)
- binding signal (PROP1 [17]): 7.84 upbm affinity estimate (log intensity, higher = more binding, comparable within an allelic series)
- binding signal (HESX1 [18]): 8.22 upbm affinity estimate (log intensity, higher = more binding, comparable within an allelic series)
- binding signal (ALX1 [19]): 12.8 upbm affinity estimate (log intensity, higher = more binding, comparable within an allelic series)
- binding signal (ALX3 [20]): 8.66 upbm affinity estimate (log intensity, higher = more binding, comparable within an allelic series)

Sequence: TCAATTAA
- binding signal (HESX1 [1]): 13.4 upbm affinity estimate (log intensity, higher = more binding, comparable within an allelic series)
- binding signal (HOXB4 [2]): 13.3 upbm affinity estimate (log intensity, higher = more binding, comparable within an allelic series)
- binding signal (SHOX [3]): 12.4 upbm affinity estimate (log intensity, higher = more binding, comparable within an allelic series)
- binding signal (HESX1 [4]): 13.2 upbm affinity estimate (log intensity, higher = more binding, comparable within an allelic series)
- binding signal (HOXB4 [5]): 14 upbm affinity estimate (log intensity, higher = more binding, comparable within an allelic series)
- binding signal (ALX1 [6]): 12 upbm affinity estimate (log intensity, higher = more binding, comparable within an allelic series)
- binding signal (ALX3 [7]): 8.44 upbm affinity estimate (log intensity, higher = more binding, comparable within an allelic series)
- binding signal (SHOX [8]): 9.85 upbm affinity estimate (log intensity, higher = more binding, comparable within an allelic series)
- binding signal (ALX1 [9]): 11.7 upbm affinity estimate (log intensity, higher = more binding, comparable within an allelic series)
- binding signal (ALX3 [10]): 12.7 upbm affinity estimate (log intensity, higher = more binding, comparable within an allelic series)
- binding signal (PROP1 [11]): 11.6 upbm affinity estimate (log intensity, higher = more binding, comparable within an allelic series)
- binding signal (HESX1 [12]): 9.91 upbm affinity estimate (log intensity, higher = more binding, comparable within an allelic series)
- binding signal (PROP1 [13]): 12 upbm affinity estimate (log intensity, higher = more binding, comparable within an allelic series)
- binding signal (ALX3 [14]): 11 upbm affinity estimate (log intensity, higher = more binding, comparable within an allelic series)
- binding signal (HESX1 [15]): 11.9 upbm affinity estimate (log intensity, higher = more binding, comparable within an allelic series)
- binding signal (ALX3 [16]): 10.5 upbm affinity estimate (log intensity, higher = more binding, comparable within an allelic series)
- binding signal (PROP1 [17]): 7.83 upbm affinity estimate (log intensity, higher = more binding, comparable within an allelic series)
- binding signal (HESX1 [18]): 7.87 upbm affinity estimate (log intensity, higher = more binding, comparable within an allelic series)
- binding signal (ALX1 [19]): 12.6 upbm affinity estimate (log intensity, higher = more binding, comparable within an allelic series)
- binding signal (ALX3 [20]): 8.6 upbm affinity estimate (log intensity, higher = more binding, comparable within an allelic series)
